Source: PubChem BioAssay
KCNH2 3.1 block – qHTS for Inhibitors of KCHN2 3.1: Mutant qHTS. activity change, % (tested at about 1.8 µM). Potassium voltage-gated channel subfamily H member 2, brain isoform KCNH2 3.1 (human). U2OS KCNH2 3.1, thallium flux FluxOr; hits give low values. 0.95% of 340,000 active;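 active = maximum activity change below -70%; inconclusive = maximum activity change from -70% to -50%; inactive = maximum activity change above -50%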;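 note: thallium influx rate constant from kinetic fluorescence after stimulation buffer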
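Steps: virus added to U2OS suspension (4 h, RT, dark); medium with 10% FBS added, cells plated, 37 C overnight; FluxOr/Red40 loading buffer 45 min RT; stimulation buffer, 2 min kinetic read; rate constant normalized.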
p53 reactivator – qHTS assay for re-activators of p53 using a Luc reporter; H1299 p53-A138V BP100-luciferase reporter, luminescence, 24 h; Potency, µM (top dose mostly 92.2 µM), usual class: activators; 0.063% of 320,000 active; AID 504706, 2011; active = well fitted activation curve with a large enough effect; inconclusive = small, poorly fitted or top-dose-only effect; inactive = no such curve, though single readings can be large or run the other way; note: nearly all actives have a fitted effect of over 45% in size
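H1299 (p53-null), stable ts p53-A138V + BP100-Luc; 1000 cells/well, Opti-MEM/10% FBS; cpd 4 pt, 1:5; 24 h, 37 deg C, 5% CO2; detection reagent 10 min RT; luminescence.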
TRPV1 PAM – HTS Assay for Compounds that Act as Potentiators of the Vanilloid Receptor 1; Transient receptor potential cation channel subfamily V member 1 (Homo sapiens), Q8NER1; TRPV1-expressing cells, Fluo-8 calcium influx, capsaicin EC20 potentiation; potentiation, % at 8.33 µM; 0.02% of 320,000 active; AID 540277, 2011; in the data active = potentiation above about 80%; inconclusive = between about 30% and that limit
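Fluo-8 calcium influx in TRPV1-expressing cells, kinetic read (ex 480/em 520 nm). Compound added and read 3 min for agonist activity, followed by capsaicin at EC20 final and 2 min further read for enhancement.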
ClpP mod – qHTS Assay for Activators of ClpP; 1.9% of 340,000 active; Potency, µM (top dose mostly 57.5 µM); purified B. subtilis ClpP, FRET peptide cleavage, 20 min; active = well fitted falling curve with a large enough effect; inconclusive = small, poorly fitted or top-dose-only effect; inactive = no such curve, though single readings can be large or run the other way; note: the source files actives as falling curves though it sought activators and does not explain the sign; nearly all actives have a fitted effect of over 65% in size
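ClpP 10 microg/mL final, pH 8 Tris/KCl buffer with BSA, glycerol, Tween-20; compound pinned in; FRET-FV substrate; RT 20 min; Ex320/Em430; ΔFRET vs ADEP 5.8 microM, DMSO, no enzyme.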
hERG WT inh – qHTS for Inhibitors of KCHN2 3.1: Wildtype qHTS | Voltage-gated inwardly rectifying potassium channel KCNH2 (Homo sapiens), Q12809 | U2OS, BacMam KCNH2, thallium flux FluxOr; hits give low values | activity change, % at 1.84 µM | 0.37% of 340,000 active | AID 720551, 2013;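 active = maximum activity change below -70%; inconclusive = maximum activity change between -70% and -50%; inactive = maximum activity change above -50%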
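U2OS cells were transduced with wild-type KCNH2 virus (2.03 x 10^8 / mL) for 4 h at room temperature, then cultured overnight at 37 C. Thallium flux was read with FluxOr dye. Rate constants were normalized to DMSO controls.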
TRPV1 agonist – HTS Assay for Compounds that Act as Agonists of the Vanilloid Receptor 1. AID 540275, 2011. 0.19% of 320,000 active. activation, % at 8.33 µM. TRPV1-expressing cells, Fluo-8 calcium influx, agonist mode. Transient receptor potential cation channel subfamily V member 1 (Homo sapiens), Q8NER1; in the data active = activation above about 80%; inconclusive = between about 30% and that limit
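TRPV1-expressing cells were cultured overnight at 35.5C and loaded with Fluo-8 calcium dye for 40 to 90 min at room temperature. After a 10 s baseline, compound was added and calcium influx was read kinetically for 3 min (ex 480/em 520 nm).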
Hits are given with their value; - = inactive; ? = inconclusive; . = not tested or not shown; ! = not confirmed by another sample. This is a sample that favours compounds with a hit; in the whole collection about 2.6% have one here.

SMILES	KCNH2 3.1 block	p53 reactivator	TRPV1 PAM	ClpP mod	hERG WT inh	TRPV1 agonist
Cc1ccc(-c2cc(N)n3nc(-c4ccc(C)cc4)cc3n2)cc1	-	-	-	13µM!	-	-
CCc1cccc(NC(=O)CCS(=O)(=O)c2cc3c4c(c2)CCN4C(=O)CC3)c1	.	.	.	-	.	.
CNC(=O)c1c(NC(=O)CS(=O)(=O)c2ccccc2)sc(C)c1C	-	-	-	-	-	-
Cc1cc(N)n2nc(-c3ccccc3)cc2n1	-	?	-	28µM	-	-
CS(=O)(=O)N(Cc1ccc(C(=O)NN=C2CCCC2)cc1)c1ccccc1	-	-	-	-	-	-
O=C(Cc1ccc([N+](=O)[O-])cc1)N1CCN(c2ccc([N+](=O)[O-])cc2)CC1	-91	.	-	-	?	?
CC1CN(c2nc3c(c(=O)n(Cc4ccc(Cl)cc4)c(=O)n3C)n2C)CC(C)O1 (configuration not stated)	-	-	-	-	-	106.3
COc1ccc(OCCn2cc(/C=N/NC(=O)c3ccncc3)c3ccccc32)cc1	-	-	-	-	-	-
CC(=O)C1=C(C)NC(SCC(=O)Nc2nccs2)=C(C#N)C1c1ccccc1Cl (configuration not stated)	-	-	-	28µM	-	-
O=C(NCc1cccnc1)C1CCN(C(=O)c2ccc(Cl)cc2Cl)CC1	-	-	-	-	-	-
CC(=O)N1CCc2c(sc3c2c(=O)n(-c2ccccc2)c(=O)n3CC(=O)Nc2ccccc2)C1	.	.	.	-	.	.
CCOC(=O)c1c(NC(=O)/C=C/c2ccc(C)cc2)sc2c1CCCC2	.	.	.	-	.	.
CCOc1cc(C2C3=C(CCCC3=O)N(CCC(=O)O)C3=C2C(=O)CCC3)ccc1OS(=O)(=O)c1ccc(C)cc1	-	-	-	?	-	-
COc1ccccc1OCCn1cc(C=O)c2ccccc21	-90	-	-	.	-	-
O=C(O)c1cccc(-n2cccc2/C=C2/NC(=O)N(c3cccc(Cl)c3)C2=O)c1	-	-	?	.	-	-
O=C(Nc1ccc2c3c(cccc13)CC2)c1cccc([N+](=O)[O-])c1	-	-	-	-	-	?
N/C(=N\N=C/c1ccc(F)cc1)N/N=C\c1ccc(F)cc1	-73	.	-	-	-	-
CC(C)Cn1c(/C=C/c2ccccc2)nc2ccccc21	-	?	-	7.1µM	-	?
Fc1ccc(Nc2ncnc3sc4c(c23)CCC4)cc1	-	-	-	-	-	81
COC(=O)c1cccnc1-n1c(=O)c2cccnc2n(CC(=O)Nc2cccc(C)c2)c1=O	.	.	.	-	.	.
CCOC(=O)c1cnc(SCc2cccc3ccccc23)nc1N	-133	-	-	-	-	-
COc1cccc(-n2ccn(CC(=O)c3ccc(F)cc3)c(=O)c2=O)c1	.	.	.	-	.	.
COCCNC(=O)c1cccc(OC2CCN(Cc3ccc(OC(F)F)cc3)CC2)c1	-80	.	-	.	-	-
COC(=O)c1ccccc1NC(=O)c1cccc(COc2ccccc2Cl)c1	-	?	-	25µM	-	-
CCC(C)Sc1c(C(C)C)cnc2c1c(=O)n(C)c(=O)n2C (configuration not stated)	.	.	.	-	.	.
SMILES	KCNH2 3.1 block	p53 reactivator	TRPV1 PAM	ClpP mod	hERG WT inh	TRPV1 agonist
O=C(CCc1ccccc1F)N1CCN(c2ccc(C(F)(F)F)cn2)CC1	-	-	-	-	-	-
COc1cccc(CNC(=S)Nc2cc(C)ccc2C)c1	-	-	-	.	-	?
COCCCNC(=O)CC(NS(=O)(=O)c1ccc(OC)cc1)c1ccc(OC)cc1 (configuration not stated)	-	-	-	22.4µM	-	-
CCc1nnc(NC(=O)C2CCN(c3nccc(C)n3)CC2)s1	-	-	-	32µM	-	-
CCOC(=O)C1CCN(c2nc(-c3ccccc3)nc3c2oc2ccccc23)CC1	-	-	-	32µM	-	-
CCOc1ccc2ncc(C(=O)c3ccc(OC)cc3)c(N3CCN(CC)CC3)c2c1	-75	-	-	-	?	-
COC(=O)[C@@]12CCCCN1[C@H](c1ccc(-c3ccc(F)cc3)c(OC)c1)[C@H]1C(=O)N(C)C(=O)[C@H]12	-95	-	.	-	-	.
COc1ccccc1/C=C/C=N/NC(=O)c1ccc(=O)n(C)c1	-93	-	-	-	-	-
COc1ccc(CNCC(O)(c2ccccc2)c2ccccc2)cc1	-	-	-	-	-	-
Cc1ccc2cc(-c3noc(C(C)(C)C)n3)c(=O)[nH]c2c1	-	-	-	28µM	-	-
COc1cccc(CCNC(=O)CCc2nnc(-c3cc(C)oc3C)o2)c1	-	-	100.7	-	-	-
CC1CC(C(F)(F)F)n2nc(C(=O)O)cc2N1 (configuration not stated)	-	-	-	-	-	-
Cc1ccccc1NC(NC(=O)c1cccnc1)C(Cl)(Cl)Cl (configuration not stated)	-	-	-	12.6µM	-	-
CCn1cc(C(=O)N(C)c2cc(C)ccc2C)c2cc(OC)c(OC)cc2c1=O	.	.	.	-	.	.
Cc1cc(C(=O)NCc2ccc(Cl)cc2)n(-c2ccccc2)n1	-	-	-	-	-	-
O=C(NC1CC1)c1ccc2nc(-c3ccco3)c(-c3ccco3)nc2c1	.	.	.	-	.	.
C[C@H](CO)N1C[C@H](C)[C@@H](CN(C)Cc2ccc3c(c2)OCO3)Oc2c(NC(=O)C3CCCCC3)cccc2C1=O	-96	-	.	-	-	.
CC(C)c1ccc(C(=O)C[N+]2(C)CCOCC2)cc1	.	.	.	-	.	.
Cc1cc(C)cc(NC(=O)CCc2nnc3n(CC(C)C)c(=O)c4ccccc4n23)c1	.	.	.	-	.	.
COc1cc(/C=N/NC(=O)c2cccnc2)ccc1OCC(=O)Nc1ccccc1Cl	-97	-	-	-	-	-
Cc1oncc1-c1cn2ccccc2n1	-	-	-	25.1µM	-	-
COc1cc(/C=N/NC(=O)c2nonc2C)ccc1O	.	-	-	.	-	-
COc1cc(OC)c(N(C)C(=O)c2c(C)oc3ncn(CC(C)C)c(=O)c23)cc1Cl	.	.	.	-	.	.
COc1ccc(NC(=S)NCc2ccc(F)cc2)c(OC)c1	-	.	-	-	-	-
COc1ccc(CC(O)CC2c3c(cc4c(c3OC)OCO4)CCN2C)cc1 (configuration not stated)	-97.0	-	-	-	-	-
